# Data published in PubChem BioAssay AID1259421 (Broad Institute, 2018).
# Where “and” joins values, the source holds several entries; their conditions need not be identical. Equal values may be shown once. Among all 6,400 compounds or so, about 610 (9.5%) were called active. Cut-off read from the data, not from the text of the source: active = activity change below about -70%; inconclusive = no clear call, values can overlap the other calls; inactive = above that. Many of the other results were omitted from the sample, so actives are more common in it than they were. Where a structure was tested more than once in an assay, its records may differ in their call.
# Experiment: Toxoplasma gondii ME49Luc growth in HeLa cells, luciferase, no IFN-y, primary screen (AID 1259421)
# Details: T. gondii ME49Luc in HeLa, 72 h, stronger effect = lower value, concentration not given here
row,SMILES,"activity change, negative = inhibition"
1,C=C[C@@H](C1=CC(=O)C(OC)=C(OC)C1=O)c1ccccc1,-1.89% (inactive)
2,O=c1[nH]c(=O)c2[nH]c(=O)[nH]c2[nH]1,3.85% (inactive)
3,CN(C)C(=O)C(=O)c1cn(C)c2cc(Cl)c(C(=O)N3CCC(Cc4ccc(F)cc4)CC3)cc12,-34.4% (inactive)
4,O=c1cc(-c2ccccc2O)oc2cc(O)ccc12,190% (inactive)
5,CN1CCc2cc3c(cc2C(=O)Cc2ccc4c(c2C1)OCO4)OCO3,7.67% (inactive)
6,C[C@@H]1O[C@@H](O[C@H]2[C@H](Oc3cc(O)c4c(=O)cc(-c5ccc(O)cc5)oc4c3)O[C@H](CO)[C@@H](O)[C@@H]2O)[C@H](O)[C@H](O)[C@H]1O,5.34% (inactive)
7,CC(N)(C(=O)O)c1ccc(-c2nn[nH]n2)cc1 (stereo unspecified),3.49% (inactive)
8,COc1ccc(F)c(F)c1C(=O)c1cnc(NC2CCN(S(C)(=O)=O)CC2)nc1N,-87.7% (active)
9,CN(CC(=O)O)C(=N)N,15.6% (inactive)
10,Cc1cc2c(OCC(CNC(C)(C)C)OC(=O)c3ccccc3)cccc2[nH]1 (stereo unspecified),18.3% (inactive)
11,NC(=S)N=Nc1ccc(NN=C(N)N)cc1,5.33% (inactive)
12,CCn1c2ccccc2c2cc(Nc3ccnc(NCCCN4CCOCC4)n3)ccc21,-53.7% (inactive)
13,Nc1[nH]nc2nc3ccccc3nc12,19.2% (inactive)
14,CCCC(=O)Nc1cccc(NC(=O)c2ccccc2Br)c1,17.4% (inactive)
15,O=C(O)COCCN1CCN(C(c2ccccc2)c2ccc(Cl)cc2)CC1 (stereo unspecified),2.12% (inactive) and -3.65% (inactive)
16,C#CC1(O)CCC2C3CCC4=Cc5oncc5CC4(C)C3CCC21C (stereo unspecified),-93.9% (active)
17,Cc1sc[n+](CC(=O)c2ccccc2)c1C,60.9% (inactive)
18,Cc1[nH]c(/C=C2\C(=O)Nc3ccccc32)c(C)c1CCC(=O)O,7.07% (inactive)
19,C#CCN(C)CCCOc1ccc(Cl)cc1Cl,20.2% (inactive) and 29.2% (inactive)
20,Clc1ccc(CCCOCCCN2CCCCC2)cc1,2.37% (inactive)
21,Cc1cc(N2CCN([C@@H]3CN[C@H](C(=O)N4CCSC4)C3)CC2)n(-c2ccccc2)n1,-3% (inactive)
22,O=C(OOC(=O)c1ccccc1)c1ccccc1,3.51% (inactive)
23,CO[C@@]12[C@H](COC(N)=O)C3=C(C(=O)C(C)=C(N)C3=O)N1C[C@@H]1N[C@@H]12,-10.9% (inactive)
24,CCOCCn1c(C2CCN(CCc3ccc(C(C)(C)C(=O)O)cc3)CC2)nc2ccccc21,20.9% (inactive)
25,Cn1cc(C2=C(c3cn(CCCSC(=N)N)c4ccccc34)C(=O)NC2=O)c2ccccc21,-58% (inactive) and -88.3% (active)
26,Cc1cc(C(C)Nc2ccccc2)c2nc(N3CCOCC3)cc(=O)n2c1 (stereo unspecified),14.5% (inactive)

row,SMILES,"activity change, negative = inhibition"
1,C[C@H](NC(=O)/C(C#N)=C/c1cccc(Br)n1)c1ccccc1,-73.9% (active)
2,CC(=O)OC1C(=O)C2(C)C(O)CC3OCC3(OC(C)=O)C2C(OC(=O)c2ccccc2)C2(O)CC(OC(=O)C(O)C(NC(=O)c3ccccc3)c3ccccc3)C(C)=C1C2(C)C (stereo unspecified),-87.7% (active)
3,CC(C)c1cc(-c2n[nH]c(=O)n2-c2ccc3c(ccn3C)c2)c(O)cc1O,-82.8% (active)
4,CCn1cc(-c2ccnc3[nH]c(-c4cccc(CN(C)C)c4)cc23)c(-c2ccc(NC(=O)N(C)C)cc2)n1,-82.3% (active)
5,CC(=O)O[C@]1(C(C)=O)CCC2C3C=C(Cl)C4=CC(=O)CC[C@]4(C)C3CC[C@@]21C (stereo partly specified),2.15% (inactive) and -3.18% (inactive)
6,O=C1NCCc2[nH]c(-c3ccncc3)cc21,-75.8% (active)
7,Cc1cc(-c2ccc(CC(=O)Nc3ccc(-c4cccnc4)cc3)cc2)ccn1,6.98% (inactive)
8,Cc1noc(-c2ccc(CSCCC(=O)O)cc2)c1NC(=O)OC(C)c1ccccc1Cl (stereo unspecified),13.3% (inactive)
9,COc1cc2c(cc1OC)C(=O)CC2,4.96% (inactive)
10,N=C(N)c1ccc2cc(OC(=O)c3ccc(N=C(N)N)cc3)ccc2c1,4.69% (inactive)
11,c1cnc(SCc2cccnc2)nc1,15.1% (inactive)
12,NC(N)=NCCC[C@H](N)C(=O)NCC(=O)N[C@@H](CC(=O)O)C(=O)N[C@@H](CO)C(=O)O,12.1% (inactive)
13,COc1ccc([C@H]2COc3c(ccc(O)c3OC)C2)c(OC)c1O,8.53% (inactive)
14,CCCCCCCCCCCCCC(=O)OC(C)C,13.1% (inactive)
15,C#C[C@]1(OC(C)=O)CC[C@H]2[C@@H]3CCC4=C[C@@H](OC(C)=O)CC[C@@H]4[C@H]3CC[C@@]21C,-38.3% (inactive) and 1.4% (inactive)
16,CC(=O)C1(O)Cc2c(O)c3c(c(O)c2C(OC2CC(N)C(O)C(C)O2)C1)C(=O)c1c(O)cccc1C3=O (stereo unspecified),-82.5% (active)
17,COC(=O)[C@H](CC(C)C)NC(=O)[C@@H](N)CC(C)C,4.82% (inactive)
18,O=C(O)CC(=O)C(=O)O,21.8% (inactive)
19,CCCCC(=O)OCC(=O)[C@]1(O)Cc2c(O)c3c(c(O)c2[C@@H](O[C@H]2C[C@H](NC(=O)C(F)(F)F)[C@H](O)[C@H](C)O2)C1)C(=O)c1c(OC)cccc1C3=O,-24.8% (inactive)
20,CC(=O)N[C@@H](C=O)[C@@H](O)[C@H](O)[C@H](O)CO,11.9% (inactive)
21,COC(=O)c1cc(Cl)ccc1OC,1.3% (inactive)
22,Cc1nc2sccn2c(=O)c1CCN1CCC(=C(c2ccc(F)cc2)c2ccc(F)cc2)CC1,-60.2% (inactive) and 18.5% (inactive)
23,OC1O[C@@H]2COC(c3ccccc3)O[C@H]2[C@H](O)[C@H]1O (stereo partly specified),36.7% (inactive)
24,Nc1nc(=O)n([C@H]2C[C@@H](O)[C@@H](CO)O2)cc1Cl,7.28% (inactive)
25,NCC(=O)Nc1ccc(-n2nc(C(F)(F)F)cc2-c2ccc3c(ccc4ccccc43)c2)cc1,-75.5% (active)
